This is a sample that favours compounds with a hit; in the whole collection about 8.7% have one here.
Vaccinia Venus: qHTS for Stage-Specific Inhibitors of Vaccinia Orthopoxvirus: Venus Reporter Primary qHTS. Potency, µM (titrated, usually from 36.5 µM), for inactives: top-dose activity change, negative = inhibition, usual class: inhibitors. Vaccinia virus Venus reporter expression, fluorescence. hit rate 0.46% among 330,000. AID 720580, 2013; calls by dose curve; tested in A549 cells; also: nearly all actives have a fitted effect of over 30% in size
Pf growth 96h: Primary qHTS for delayed death inhibitors of the malarial parasite plastid, 96 hour incubation; P. falciparum luciferase reporter growth, 96 h; Potency, µM (series often up to 28.7 µM), for inactives: at the highest dose activity change, negative = inhibition, actives largely listed as inhibitors; hit rate 6.9% among 320,000; AID 504834, 2011
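Compounds incubated with erythrocytes infected by luciferase-expressing P. falciparum (2% hematocrit, 0.05% parasitemia final) for 96 hours, 37 C in 5% CO2. Growth inhibition scored as decreased luciferase luminescence.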
VACV mCherry inh: qHTS for Stage-Specific Inhibitors of Vaccinia Orthopoxvirus: mCherry Reporter Primary qHTS | Vaccinia virus mCherry reporter infection, fluorescence | Potency, µM (highest dose often 36.5 µM), inactives show top-dose activity change, negative = inhibition, most hits filed as inhibitors | hit rate 0.63% among 310,000 | AID 720579, 2013; calls by dose curve; tested in A549 cells; also: nearly all actives have a fitted effect of over 35% in size
AMA1-RON2 inh: qHTS for Inhibitors of AMA1-RON; Towards Development of Antimalarial Drug Lead: Primary Screen | Plasmodium falciparum AMA1 (3D7) - RON2 peptide interaction | AlphaScreen AMA1-biotinylated RON2 peptide binding | Potency, µM (doses to about 58.2 µM), inactives show top-dose activity change, negative = inhibition, usual class: inhibitors | hit rate 0.2% among 360,000 | AID 720542, 2013;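 also: 0% = vehicle wells and -100% = peptide control; nearly all actives have a fitted effect of over 45% in size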
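AMA1 (3D7) with his tag at 25 nM final met compounds first, then biotinylated RON2 peptide at 25 nM; detection used donor plus acceptor beads, 10 µg/mL apiece, read by AlphaScreen after 30 min at room temperature.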
Pf growth 48h: Primary qHTS for delayed death inhibitors of the malarial parasite plastid, 48 hour incubation; P. falciparum luciferase growth in erythrocytes, 48 h; Potency, µM (top dose mostly 28.7 µM), for the others: top-dose activity change, negative = inhibition, usual class: inhibitors; hit rate 5.9% among 310,000; AID 504832, 2011
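Luciferase-expressing P. falciparum in infected erythrocytes (2% hematocrit, 0.1% parasitemia final) in RPMI 1640/0.5% Albumax were exposed to compound for 48 hours at 37 C, 5% CO2; growth read as luminescence.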
* marks the source's active call; other numbers are inactive results; i = inactive; ? = inconclusive; . = no result given; ! = a repeat was not active; [ ] = another dose, or the depositor's remark. Unless noted, calls follow the shape of the dose curve; as a rule, active = well fitted curve in the direction sought with a large enough effect; inconclusive = small, poorly fitted or top-dose-only effect, or another doubt; inactive = no such curve, though single readings can be large; an effect the other way counts as inactive or inconclusive. Unless noted, % is scaled to controls: 0 for no effect and ±100 for the full control effect; potency is read from the fitted curve at half-maximal effect.

SMILES	Vaccinia Venus	Pf growth 96h	VACV mCherry inh	AMA1-RON2 inh	Pf growth 48h
COc1cccc(-c2cc(N)nn2C(=O)Nc2ccc(Cl)cc2)c1	?	12µM*	?	-5%	?
CC(C)(C)N(CC#CCC1(O)c2ccccc2-c2ccccc21)CCO	-5%	12µM*	-5%	24%	?
Cc1ccc(S(=O)(=O)N2CCCC2C(=O)Nc2ccc(Br)cc2)cc1 (centres undefined)	-19%	.	-20%	.	.
CN(C)c1ncc(C(=O)NCc2ccccc2Cl)cn1	-5%	.	-7%	.	.
O=C(Nc1ccccc1)c1cccc(S(=O)(=O)Nc2cccc(F)c2)c1	9%	.	-10%	.	.
COc1ccc(C(=O)N(Cc2ccco2)Cc2cccs2)c(OC)c1	-19%	.	-27%	.	.
O=C(c1cnc(N2CCCCC2)c2ccccc12)N1CCN(c2ccccc2F)CC1	-17%	.	-8%	.	.
Oc1cc(Nc2cccnc2)cc2cccnc12	.	4.1µM*	.	.	10µM*
CCOC(=O)c1c(NC(=S)Nc2ccc(Cl)cc2)sc2c1CCN(C)C2	10%	?	-20%	-2%	?
COc1cc(C(CC(=O)NCc2ccccc2Cl)N2Cc3ccccc3C2=O)cc(OC)c1OC (centres undefined)	-6%	.	2%	.	.
O=C(NNC1=C(C(=O)C(F)(F)F)CCC1)c1cccc(Cl)c1	-25%	.	.	-5%	8%
COC(=O)C1C(c2ccc(OC)c(OC)c2)NC(c2ccc(OC)c(OC)c2)C(C(=O)OC)S1(=O)=O (centres undefined)	-3%	?	-4%	-9%	-20%
Cc1cc2nc(/C=C/c3nc4cc(C)c(C)cc4[nH]3)[nH]c2cc1C	7%	0.33µM*	i	33%	0.47µM*
COc1ccc(C)cc1N1C(=N)/C(=C2/Nc3ccccc3S2)C(c2ccccc2)C1=O (centres undefined)	-18%	-104%	-12%	6%[11.6 µM]	13µM*
OCC#CCSc1nnc(-c2ccncc2)o1	.	0.29µM*	.	8%	16%
COc1cccc(NC(=O)CCN2CCN(CCO)CC2)c1	-3%	.	-9%	.	.
O=C(CC1CC2CCC1C2)OCC(=O)c1c[nH]c2ccccc12 (centres undefined)	-13%	5.2µM*	i	?	?
Cc1ccc(S(=O)(=O)N2CCN(c3nc(-n4cncn4)nc4ccccc34)CC2)cc1	-18%	.	0%	.	.
Cc1cc2nc(N3CCC(NC(C)c4nc(-c5ccccn5)no4)CC3)nc(C)c2cc1C (centres undefined)	-13%	.	-17%	.	.
Cc1cccc(-c2cc(C(=O)Nc3ccc4c(c3)OCCO4)c3ccccc3n2)c1	-5%	12µM*	.	-3%	?
Cc1ccc(S(=O)(=O)N2c3ccccc3OCC2C(C)(C)C)cc1 (centres undefined)	.	?	.	-11%	9.3µM*
Cc1ccc(C(=O)N/N=C/c2ccc([N+](=O)[O-])s2)cc1	?	24%	-12%[1.46 µM]	-24%	?
Cc1cccc(CNC(=O)c2ccc3nc(-c4ccccc4)c(-c4ccccc4)nc3c2)c1	-12%	.	-5%	.	.
CCOC(=O)N1CCN(C(=O)c2ccc3c(c2)NC(=O)/C(=C\c2ccc(OC)c(OC)c2)S3)CC1	.	13µM*	.	6%	?
CCOC(=O)N1CCN(C(=O)CC(=O)Nc2ccc3nc4n(c(=O)c3c2)CCCCC4)CC1	?	7%	.	-1%	5.9µM*
SMILES	Vaccinia Venus	Pf growth 96h	VACV mCherry inh	AMA1-RON2 inh	Pf growth 48h
O=c1nc(N2CCCC2)nc(Nc2ccccc2)[nH]1	-6%	15µM*	-12%	12%	0%
Cc1ccc(Cc2cnc(N3C(=N)SC(c4ccccc4)C3=O)s2)cc1 (centres undefined)	-3%	9.3µM*	-7%	44%	5%
O=C(N/N=C/c1ccc(OCc2ccccc2)cc1)c1ccco1	-7%	3.7µM*	-4%	10%	1.9µM*
CC(C)CC(NC(=O)C1CCCCC1)C(=O)NC(C)c1ccccc1 (centres undefined)	-22%	30%	-20%	-1%	-22%
CC[N+]1(CC(=O)c2ccc(Cl)cc2)CCCCC1	-18%	.	i	.	.
Cc1cccc(C)c1NC(=O)CN(C)C(=O)c1cccc(S(=O)(=O)N2CCN(c3ccc(F)cc3)CC2)c1	-28%	?	?	-14%	17µM*
COc1ccc(CN(C)CC(=O)Nc2ccccc2-c2ccccc2)c(OC)c1	-20%	?	-11%	1%	10µM*
CCCCN(CC)c1nc(N)c2c(N)nc(OCC)cc2c1C#N	.	13µM*	.	42%	.
CCCCCCC(c1c(C)n(C)n(-c2ccccc2)c1=O)c1c(C)n(C)n(-c2ccccc2)c1=O	-19%	7%	-27%	0%	13µM*
CC(=O)c1cc(Cl)ccc1OC(=O)c1ccco1	-7%	.	i	13%	6%
c1ccc(-c2cc(-c3nn4c(-c5ccco5)nnc4s3)c3ccccc3n2)cc1	.	.	.	-14%	3.7µM*
CC(C)C[C@@]12C(=O)N(c3cccc(Br)c3)C(=O)N1[C@H](c1ccc(F)cc1)[C@@H]1C(=O)N(C3CCCCC3)C(=O)[C@@H]12	-12%	?	i	-10%	1.9µM*
Cc1ccc(CNC(=O)c2cc(=O)c3cc(C)c(C)cc3o2)cc1	-5%	.	-8%	.	.
COc1ccc(-c2[nH]c(-c3ccc(Cl)cc3)nc2SCC(=O)NCC2CCCO2)cc1 (centres undefined)	-18%	.	-17%	.	.
Fc1ccc(Nc2nc(N3CCOCC3)nc(N3CCOCC3)n2)cc1Cl	.	13µM*	.	-14%	?
CCS(=O)(=O)c1ccccc1C(=O)N(Cc1cccnc1)c1nc2cc(C)c(C)cc2s1	-16%	.	-21%	.	.

High-throughput results deposited in PubChem BioAssay by National Center for Advancing Translational Sciences (NCATS).
